Cytotoxicity call data for 64 molecules are collected here from the antibiotic and cytotoxicity screens of Wong et al. (2023).

The campaign covered roughly 39,000 compounds. About 1,500 (3.8%) were called active. The full list was thinned out, with actives kept by preference.

The assay deals with HSkMC (human skeletal muscle cells). Briefly: cytotoxicity call (relative viability < 0.9). Particulars: 10 µM.
On to `COc1ccc(CN(C)C[C@H]2Oc3ccc(NC(=O)CCN4CCOCC4)cc3CC(=O)N([C@@H](C)CO)C[C@@H]2C)cc1`, for which the cytotoxicity call was “inactive”. Under `COc1ccc(S(=O)(=O)Nc2ccc3c(c2)CC(=O)N([C@H](C)CO)C[C@H](C)[C@@H](CN(C)Cc2ccc(-c4ccccc4)cc2)O3)cc1` stands “inactive”; under `NC(=O)c1c(Cl)ncc2c1NCC2`, “inactive”. Under `C/C=C/c1cccc(-c2nc(C(=O)NCc3ccccc3)cc3c2[C@H](CCO)N([S@@](=O)C(C)(C)C)C3)c1` stands “inactive”; under `C[C@H]1CN([C@@H](C)CO)C(=O)Cc2cc(NC(=O)Nc3ccc(C(F)(F)F)cc3)ccc2O[C@H]1CN(C)Cc1ccc(-c2ccccc2)cc1`, “active”. To `C[C@@H]1CN([C@H](C)CO)C(=O)Cc2cc(NS(=O)(=O)c3cccs3)ccc2O[C@@H]1CN(C)Cc1ccc(Oc2ccccc2)cc1` belongs “active”; to `C[C@H]1CN([C@@H](C)CO)C(=O)c2cc(NC(=O)Nc3ccc(F)cc3)ccc2O[C@@H]1CN(C)Cc1ccc(-c2ccccc2)cc1`, “inactive”; to `C[C@@H]1CCCCO[C@H](CN(C)C(=O)Nc2cccc3ccccc23)[C@@H](C)CN([C@@H](C)CO)C(=O)c2cc(NS(=O)(=O)c3cn(C)cn3)ccc2O1`, “inactive”. Take `COc1ccc2c3c([nH]c2c1)[C@@H](CO)N(CC1CCCC1)C[C@]13CCN(CC1)C(=O)c1ccc(cc1)F`: the cytotoxicity call was “active”.

`COc1ccccc1-c1ccc2c(c1)O[C@@H](CN(C)CC1CCOCC1)[C@@H](C)CN([C@@H](C)CO)S2(=O)=O`: the cytotoxicity call was “inactive”. Under `COc1ccc(CN(C)C[C@@H]2OCCCC[C@@H](C)Oc3ccc(NC(=O)Nc4c(C)noc4C)cc3C(=O)N([C@H](C)CO)C[C@@H]2C)cc1` stands “inactive”; under `C[C@@H]1CN([C@@H](C)CO)C(=O)Cc2cc(NS(=O)(=O)c3ccc(Cl)cc3)ccc2O[C@H]1CN(C)C(=O)Nc1ccc(C(F)(F)F)cc1`, “inactive”; under `Cc1noc(C)c1S(=O)(=O)N(C)C[C@H]1Oc2ccc(NC(=O)Cc3ccccc3)cc2CC(=O)N([C@H](C)CO)C[C@H]1C`, “inactive”. For the molecule `O=C1CCCNc2ccc(Cl)cc21`, the cytotoxicity call was “inactive”. To `C[C@@H]1CCCCO[C@@H](CN(C)C(=O)Cc2ccccc2)[C@H](C)CN([C@@H](C)CO)C(=O)c2cc(NS(=O)(=O)c3ccc(Cl)cc3)ccc2O1` belongs “inactive”; to `COc1ccc(S(=O)(=O)Nc2ccc3c(c2)CC(=O)N([C@H](C)CO)C[C@@H](C)[C@H](CN(C)Cc2ccncc2)O3)cc1`, “inactive”. To `COc1ccc(CN(C)C[C@H]2OCCCC[C@@H](C)Oc3ccc(NC(=O)Nc4cccc5ccccc45)cc3C(=O)N([C@H](C)CO)C[C@@H]2C)cc1` belongs “active”; to `COC(=O)Cn1c(=N)n(C)c2ccccc21`, “inactive”. For the molecule `COc1cccc(S(=O)(=O)N(C)C[C@H]2Oc3ncc(C#CC(C)C)cc3C(=O)N([C@H](C)CO)C[C@H]2C)c1`, the cytotoxicity call is “inactive”. For the molecule `C[C@@H]1CN([C@@H](C)CO)C(=O)c2cccc(NC(=O)Nc3ccc(C(F)(F)F)cc3)c2O[C@@H]1CN(C)C(=O)Nc1ccc(C(F)(F)F)cc1`, the cytotoxicity call was “active”.

For `O=C(C[C@H]1CC[C@H]2[C@@H](COC[C@@H](O)CN2C(=O)c2ccc3c(c2)OCO3)O1)NCCN1CCCC1`, the cytotoxicity call was “inactive”. Under `C[C@@H]1CCCCO[C@H](CN(C)C(=O)CCC(F)(F)F)[C@H](C)CN([C@H](C)CO)C(=O)c2cc(NC(=O)CCC(F)(F)F)ccc2O1` stands “inactive”; under `C[C@H]1CN([C@@H](C)CO)C(=O)c2c(c3ccccc3n2C)-c2ccccc2CO[C@@H]1CN(C)C(=O)Nc1cccc(Cl)c1Cl`, “active”. Under `COc1ccc2c3c([nH]c2c1)[C@@H](CO)N(C[C@]13CCN(CC1)C(=O)Nc1cccc(c1)F)C(=O)c1ccc(cc1)F` stands “inactive”.

Take `Cc1noc(C)c1S(=O)(=O)Nc1ccc2c(c1)C(=O)N([C@H](C)CO)C[C@@H](C)[C@@H](CN(C)C)OCCCC[C@H](C)O2`: the cytotoxicity call was “inactive”. Consider `COc1ccc(NC(=O)N(C)C[C@@H]2OCCCC[C@H](C)Oc3ccc(NS(=O)(=O)c4ccc(F)cc4)cc3C(=O)N([C@H](C)CO)C[C@H]2C)cc1`, for which the cytotoxicity call was “inactive”.

Turning to `C[C@H](CO)N1C[C@H](C)[C@@H](CN(C)Cc2ccc(-c3ccccc3)cc2)Oc2ccc(NS(=O)(=O)c3cccs3)cc2CC1=O`, the cytotoxicity call was “inactive”.

With `O=C(Nc1ccc([N+](=O)[O-])cc1Cl)c1cc(Cl)ccc1O`, the cytotoxicity call was “active”. Under `CNCC(=O)O` stands “inactive”; under `C[C@@H]1CN([C@@H](C)CO)C(=O)c2cc(NC(=O)Cc3cn(C)c4ccccc34)ccc2O[C@@H]1CN(C)C(=O)Nc1cccc2ccccc12`, “active”; under `C[C@@H]1CN([C@H](C)CO)C(=O)Cc2cc(NC(=O)Cc3ccccc3)ccc2O[C@H]1CN(C)Cc1ccc(Cl)c(Cl)c1`, “inactive”. Regarding `O=C(N[C@@H]1CC=CC[C@H](CC(=O)N(CCO)Cc2ccccc2)C(=O)NC[C@H](c2ccccc2)OC1=O)OCC1c2ccccc2-c2ccccc21`, the cytotoxicity call was “inactive”.

Turning to `Cc1noc(C)c1S(=O)(=O)Nc1ccc2c(c1)C(=O)N([C@H](C)CO)C[C@@H](C)[C@H](CN(C)S(=O)(=O)c1cn(C)cn1)O2`, the cytotoxicity call was “inactive”.

As for `COCCOC(=O)N1C(=O)[C@@]2(c3cc(C#CC4=CCCCC4)ccc31)[C@H](c1ccc(OCCO)cc1)N1[C@H](c3ccccc3)[C@H](c3ccccc3)OC(=O)[C@H]1[C@@H]2C(=O)N1CCc2cc(OC)c(OC)cc2C1`, the cytotoxicity call is “inactive”.

As for `CCCCC(=O)OCC(=O)[C@]1(O)Cc2c(O)c3c(c(O)c2[C@@H](O[C@H]2C[C@H](NC(=O)C(F)(F)F)[C@H](O)[C@H](C)O2)C1)C(=O)c1c(OC)cccc1C3=O`, the cytotoxicity call is “active”. Under `O=C(C[C@H]1CC[C@H]2[C@@H](COC[C@@H](O)CN2S(=O)(=O)c2cccc(Cl)c2)O1)NCCCN1CCOCC1` stands “inactive”; under `COc1ccc(S(=O)(=O)N[C@H]2C=C[C@H](CC(=O)N3CCC(Cc4ccccc4)CC3)O[C@H]2CO)cc1`, “inactive”; under `COc1ccc([C@@H]2CC=CC[C@H](C)Oc3ccccc3C(=O)N(C)[C@@H](Cc3ccccc3)C(=O)N2)c(OC)c1`, “active”. `COC(CN(C)C(=O)c1cn(C)c2ccc(S(=O)(=O)N3CCOCC3)cc2c1=O)OC`: the cytotoxicity call was “inactive”. Under `COc1ccc(CN(C)C[C@H]2OCCCC[C@H](C)Oc3ccc(NS(=O)(=O)c4ccc(OC)cc4)cc3C(=O)N([C@H](C)CO)C[C@H]2C)cc1` stands “inactive”; under `C[C@@H]1CN([C@H](C)CO)S(=O)(=O)c2ccc(C#Cc3ccccc3)cc2O[C@@H]1CN(C)S(=O)(=O)c1ccccc1F`, “inactive”; under `C[C@H]1CN([C@@H](C)CO)C(=O)c2cc(NC(=O)Nc3ccc(F)cc3)ccc2O[C@@H]1CN(C)Cc1ccc(Oc2ccccc2)cc1`, “inactive”. For the molecule `COc1ccc(NC(=O)Nc2ccc3c(c2)CC(=O)N([C@@H](C)CO)C[C@@H](C)[C@@H](CN(C)Cc2ccc(C(F)(F)F)cc2)O3)cc1`, the cytotoxicity call was “inactive”. Under `O=C(CN1CCOCC1)NCC[C@@H]1CC[C@@H](NC(=O)c2ccccc2F)[C@@H](CO)O1` stands “active”.

In the case of `COCC(=O)N1C[C@@H](C)[C@H](OC)CN(C)C(=O)c2ccc(NC(=O)c3ccc(F)cc3)cc2OC[C@@H]1C`, the cytotoxicity call is “inactive”. For the molecule `CC(C)NC(=O)N(C)C[C@@H]1OCCCC[C@@H](C)Oc2ccc(NC(=O)Nc3ccc(C(F)(F)F)cc3)cc2C(=O)N([C@@H](C)CO)C[C@@H]1C`, the cytotoxicity call was “inactive”. To `C[C@@H]1CCCCO[C@@H](CN(C)Cc2ccc(Cl)c(Cl)c2)[C@@H](C)CN([C@@H](C)CO)C(=O)c2cc(NC(=O)NC3CCCCC3)ccc2O1` belongs “inactive”; to `CC(C)NC(=O)Nc1ccc2c(c1)CC(=O)N([C@H](C)CO)C[C@H](C)[C@H](CN(C)S(=O)(=O)c1ccc(Cl)cc1)O2`, “inactive”; to `Cc1ccc(Oc2ccc(CN)cc2)cc1`, “inactive”.

With `C[C@H](CO)N1C[C@H](C)[C@H](CN(C)Cc2ccc(Oc3ccccc3)cc2)Oc2ccc(NC(=O)Cc3cn(C)c4ccccc34)cc2CC1=O`, the cytotoxicity call is “inactive”. To `C[C@@H]1CN([C@@H](C)CO)C(=O)c2cc(NC(=O)CCN3CCOCC3)ccc2O[C@@H]1CN(C)S(C)(=O)=O` belongs “inactive”; to `COc1ccc(NC(=O)Nc2ccc3c(c2)C(=O)N([C@@H](C)CO)C[C@@H](C)[C@@H](CN(C)CC2CCCCC2)OCCCC[C@@H](C)O3)cc1`, “inactive”.

As to `C[C@H]1CN([C@@H](C)CO)C(=O)Cc2cc(NC(=O)Cc3cn(C)c4ccccc34)ccc2O[C@H]1CN(C)Cc1ccc(C(=O)Nc2ccccc2N)cc1`, the cytotoxicity call was “inactive”.

For `COc1cc(Nc2ncc3c(n2)-c2ccc(Cl)cc2C(c2c(F)cccc2OC)=NC3)ccc1C(=O)O`, the cytotoxicity call is “active”.

Consider `C[C@H](CO)N1C[C@H](C)[C@H](CN(C)S(=O)(=O)c2ccccc2)Oc2ccc(NC(=O)CCN3CCOCC3)cc2CC1=O`, for which the cytotoxicity call was “inactive”.

Consider `C[C@@H]1CN([C@H](C)CO)C(=O)c2cccc(NC(=O)c3ccc(-c4nccs4)cc3)c2O[C@H]1CN(C)C(=O)Nc1ccccc1`, for which the cytotoxicity call is “inactive”. To `C/C=C/C(=O)N1CCC=CC1=O` belongs “inactive”; to `C[C@@H]1CN([C@@H](C)CO)C(=O)c2cc(NS(=O)(=O)c3cccs3)ccc2O[C@@H](C)CCCCO[C@H]1CN(C)C(=O)Cc1ccccc1`, “inactive”; to `C[C@@H](NC(=O)C[C@H]1C=C[C@H](NC(=O)CN2CCOCC2)[C@@H](CO)O1)c1ccccc1`, “inactive”.

Turning to `CN1CCN(C(=O)C[C@@H]2CC[C@@H]3[C@H](COC[C@H](O)CN3Cc3ccc(Oc4ccccc4)cc3)O2)CC1`, the cytotoxicity call was “inactive”. To `COCC(=O)Nc1ccc2c(c1)OC[C@@H](C)N(Cc1ccccc1OC)C[C@@H](C)[C@@H](OC)CN(C)C2=O` belongs “inactive”; to `C[C@@H]1CN([C@H](C)CO)C(=O)c2cc(NC(=O)c3ccccc3)ccc2O[C@@H](C)CCCCO[C@H]1CN(C)Cc1ccc(Cl)c(Cl)c1`, “inactive”; to `C[C@@H]1CN([C@@H](C)CO)C(=O)Cc2cc(NS(=O)(=O)c3ccc(F)cc3)ccc2O[C@H]1CN(C)S(=O)(=O)c1cn(C)cn1`, “inactive”. For the molecule `C[C@H]1CN([C@@H](C)CO)S(=O)(=O)c2ccc(-c3ccncc3)cc2O[C@@H]1CN(C)C(=O)c1cccc(F)c1`, the cytotoxicity call was “inactive”.
